Test results: a collection of fitness landscapes (doi:10.1126/science.1257360)
In all, about 140,000 sequences were measured (“enrichment ratio after two sorts for PhoP signalling”: median about 0, highest 2% from about 11 on). This excerpt belongs to a sample that is enriched for the highest values.

B1: PhoQ; a variant is named by its letters at X, in order, P23837 (parent)
chain: MKKLLRLFFPLSLRVRFLLATAAVVLVLSLAYGMVALIGYSVSFDKTTFRLLRGESNLFYTLAKWENNKLHVELPENIDKQSPTMTLIYDENGQLLWAQRDVPWLMKMIQPDWLKSNGFHEIEADVNDTSLLLSGDHSIQQQLQEVREDDDDAEMTHSVAVNVYPATSRMPKLTIVVVDTIPVELKSSYMVWSWFIYVLSANLLLVIPLLWVAAWWSLRPIEALAKEVRELEEHNRELLNPATTRELTSLVRNLNRLLKSERERYDKYRTTLTDLTHSLKTPLXXLQXXLRSLRSEKMSVSDAEPVMLEQISRISQQIGYYLHRASMRGGTLLSRELHPVAPLLDNLTSALNKVYQRKGVNISLDISPEISFVGEQNDFVEVMGNVLDNACKYCLEFVEISARQTDEHLYIVVEDDGPGIPLSKREVIFDRGQRVDTLRPGQGVGLAVAREITEQYEGKIVAGESMLGGARMEVIFGRQHSAPKDE

Variants of: B1
Assay: enrichment ratio after two sorts for PhoP signalling (ratio (wild type AVST 3.29)); higher = more functional
Settings: with PhoP (E. coli)

| Variant | enrichment ratio |
| --- | --- |
| HWIF | ≤ 0.25 |
| MFWN | ≤ 0.25 |
| AMSS | 9.96 |
| WMWY | ≤ 0.25 |
| TTLC | 14.4 |
| SFLC | 4.52 |
| SRLC | ≤ 0.25 |
| SKLC | 12.6 |
| SKKC | ≤ 0.25 |
| SELC | 20.4 |
| SNLC | 11.3 |
| TPLC | ≤ 0.25 |
| SLLC | 7.49 |
| GTLC | 10 |
| SKTC | 11.1 |
| LTLC | ≤ 0.25 |
| VGMT | ≤ 0.25 |
| NFAS | ≤ 0.25 |
| AWLG | ≤ 0.25 |
| PRVI | ≤ 0.25 |
| THYW | ≤ 0.25 |
| ELGT | ≤ 0.25 |
| FGYD | ≤ 0.25 |
| EVSM | 7.73 |

| Variant | enrichment ratio |
| --- | --- |
| SNNY | 8.91 |
| YTNM | ≤ 0.25 |
| SLNM | ≤ 0.25 |
| SNRM | ≤ 0.25 |
| SNGS | 9.33 |
| SNGM | 15.3 |
| SNGD | ≤ 0.25 |
| SNNM | 13.1 |
| STNM | 11.4 |
| SRGY | ≤ 0.25 |
| SQNM | 1.65 |
| SNGY | 12.6 |
| RSCE | ≤ 0.25 |
| QIIS | ≤ 0.25 |
| TQLR | 2.23 |
| LNRD | 0.657 |
| EFTP | ≤ 0.25 |
| NIED | ≤ 0.25 |
| HGTL | 6.22 |
| SVCM | 14.2 |
| SVCK | 9.8 |
| SDCM | 17.2 |
| SYCM | ≤ 0.25 |
| MTCM | 12.2 |

| Variant | enrichment ratio |
| --- | --- |
| SECM | 38.2 |
| SVCE | 2.84 |
| MTCK | ≤ 0.25 |
| FDCM | ≤ 0.25 |
| MHCM | ≤ 0.25 |
| SPCM | ≤ 0.25 |
| SRCM | 9.77 |
| KPWY | ≤ 0.25 |
| TYSW | ≤ 0.25 |
| HHAG | ≤ 0.25 |
| IFAS | ≤ 0.25 |
| MQIG | ≤ 0.25 |
| FTCM | 7.68 |
| NTCM | ≤ 0.25 |
| WLCM | ≤ 0.25 |
| LTCM | ≤ 0.25 |
| SLCM | 16.9 |
| ITCM | 1 |
| STCM | 13.3 |
| YHCM | ≤ 0.25 |
| RTCM | ≤ 0.25 |
| PLCM | ≤ 0.25 |
| TTCM | 24.5 |
| YTCM | 11.5 |

| Variant | enrichment ratio |
| --- | --- |
| RMAR | ≤ 0.25 |
| LPWH | ≤ 0.25 |
| KMFP | ≤ 0.25 |
| IDIW | ≤ 0.25 |
| DRHH | ≤ 0.25 |
| ITAF | ≤ 0.25 |
| TAMG | 17.2 |
| TAMN | 59.7 |
| YATV | ≤ 0.25 |
| TAVC | 1.35 |
| KATV | ≤ 0.25 |
| TANV | 17.9 |
| TAVG | ≤ 0.25 |
| KAMN | ≤ 0.25 |
| KANV | ≤ 0.25 |
| YANV | ≤ 0.25 |
| TATV | 13.6 |
| NAMN | ≤ 0.25 |
| YFEP | ≤ 0.25 |
| NMRI | ≤ 0.25 |
| YHGP | ≤ 0.25 |
| TWHF | ≤ 0.25 |
| LTFD | ≤ 0.25 |
| HWNR | ≤ 0.25 |

| Variant | enrichment ratio |
| --- | --- |
| WEAV | ≤ 0.25 |
| KAMP | ≤ 0.25 |
| WWAY | ≤ 0.25 |
| LLHT | ≤ 0.25 |
| HMSL | ≤ 0.25 |
| PQVE | ≤ 0.25 |
| HHWE | ≤ 0.25 |
| YAGF | ≤ 0.25 |
| LQQF | ≤ 0.25 |
| TAVA | ≤ 0.25 |
| LQQS | ≤ 0.25 |
| TAMS | 7.61 |
| TAMV | 14.2 |
| TAQS | 14.2 |
| TAPV | ≤ 0.25 |
| TAQF | 14 |
| TAGF | 13.2 |
| IAGF | ≤ 0.25 |
| TAHF | 10.3 |
| KVFQ | ≤ 0.25 |
| TFVR | ≤ 0.25 |
| QGQK | ≤ 0.25 |
| PHIC | ≤ 0.25 |
| NSGR | ≤ 0.25 |

| Variant | enrichment ratio |
| --- | --- |
| SWSS | ≤ 0.25 |
| AQVW | ≤ 0.25 |
| THPY | ≤ 0.25 |
| TAAF | 18.4 |
| TAWI | 10.7 |
| IAMF | ≤ 0.25 |
| TAWV | 12.8 |
| YAMF | ≤ 0.25 |
| NAAF | ≤ 0.25 |
| KAAF | ≤ 0.25 |
| TAVK | ≤ 0.25 |
| TAMF | 19.6 |
| DPRG | ≤ 0.25 |
| GCCQ | 8.03 |
| NNVY | ≤ 0.25 |
| MPPF | ≤ 0.25 |
| QTGS | 0.628 |
| SDDV | 0.265 |
| WLTS | ≤ 0.25 |
| AVCA | 6.97 |
| AVDH | ≤ 0.25 |
| AVTG | 11.3 |
| AVMG | 2.13 |
| AVVG | 11.2 |

| Variant | enrichment ratio |
| --- | --- |
| AVSI | 13.1 |
| HSNG | ≤ 0.25 |
| ERPM | ≤ 0.25 |
| QHPH | ≤ 0.25 |
| QVDS | 1.54 |
| LPHC | ≤ 0.25 |
| LNHC | ≤ 0.25 |
| LVHC | 15 |
| QLCK | ≤ 0.25 |
| QLNM | ≤ 0.25 |
| TVDY | ≤ 0.25 |
| FVDN | ≤ 0.25 |
| QVDY | 11.3 |
| QLWM | 12.6 |
| QVDN | 11.3 |
| QLDN | ≤ 0.25 |
| LLFG | ≤ 0.25 |
| YKSC | ≤ 0.25 |
| GCVC | ≤ 0.25 |
| HYNH | ≤ 0.25 |
| QSDS | 20.8 |
| QSDK | ≤ 0.25 |
| QADS | 3.89 |
| QEDH | ≤ 0.25 |

| Variant | enrichment ratio |
| --- | --- |
| QRWG | ≤ 0.25 |
| QPWG | ≤ 0.25 |
| QSDH | 18.9 |
| QSWG | 18 |
| KSDH | ≤ 0.25 |
| QADY | 11.7 |
| QSDA | 7.1 |
| KADY | ≤ 0.25 |
| QIRT | ≤ 0.25 |
| QYHW | ≤ 0.25 |
| CPHF | ≤ 0.25 |
| NKSG | ≤ 0.25 |
| VAGL | 1.62 |
| RRLA | ≤ 0.25 |
| QSHI | 15.9 |
| QEAM | ≤ 0.25 |
| KNHV | ≤ 0.25 |
| QSDI | 14.8 |
| QSHF | 9.45 |
| QSAM | 14.5 |
| KSHI | ≤ 0.25 |
| KSDI | ≤ 0.25 |
| QSGV | 3.83 |
| QSHV | 11.3 |

| Variant | enrichment ratio |
| --- | --- |
| QAAM | ≤ 0.25 |
| QPDI | ≤ 0.25 |
| SNHK | ≤ 0.25 |
| ELHR | ≤ 0.25 |
| RESM | ≤ 0.25 |
| NKRK | ≤ 0.25 |
| MWRP | ≤ 0.25 |
| GFQI | ≤ 0.25 |
| NFAP | ≤ 0.25 |
| QSGM | 21.6 |
| QSTH | ≤ 0.25 |
| QSWM | 11.9 |
| QSWA | 14.9 |
| QPWA | ≤ 0.25 |
| QSRM | ≤ 0.25 |
| QSPM | ≤ 0.25 |
| QSGD | ≤ 0.25 |
| QSCK | ≤ 0.25 |
| QRWA | ≤ 0.25 |
| QSWI | 21.7 |
| QSLA | ≤ 0.25 |
| WMFH | ≤ 0.25 |
| WHID | ≤ 0.25 |
| WSCR | ≤ 0.25 |

| Variant | enrichment ratio |
| --- | --- |
| TVMI | 1.87 |
| WGFP | ≤ 0.25 |
| HKEM | ≤ 0.25 |
| ESDT | ≤ 0.25 |
| QYWG | 16.3 |
| QSWY | 7.32 |
| QSHP | ≤ 0.25 |
| QYMG | ≤ 0.25 |
| QENM | ≤ 0.25 |
| QSTD | ≤ 0.25 |
| QSDY | 14.5 |
| KSDY | ≤ 0.25 |
| QSHQ | 22.4 |
| QSNM | 13.1 |
| KSNM | ≤ 0.25 |
| QYWI | ≤ 0.25 |
| HQNG | ≤ 0.25 |
| FDDI | ≤ 0.25 |
| SMYF | ≤ 0.25 |
| YYYI | ≤ 0.25 |
| FAGN | ≤ 0.25 |
| ICGK | ≤ 0.25 |
| IRTW | ≤ 0.25 |
| QSDM | 13.7 |

| Variant | enrichment ratio |
| --- | --- |
| QGGM | 4.35 |
| QRHC | ≤ 0.25 |
| QVHC | ≤ 0.25 |
| QRWD | ≤ 0.25 |
| QPDM | ≤ 0.25 |
| QLHC | 21.3 |
| FFDM | ≤ 0.25 |
| KSDM | ≤ 0.25 |
| QPWD | ≤ 0.25 |
| QSWD | 22.4 |
| QGDM | 27.5 |
| WGMH | ≤ 0.25 |
| ANRC | ≤ 0.25 |
| KGAG | ≤ 0.25 |
| TIPQ | ≤ 0.25 |
| PTHR | ≤ 0.25 |
| QRAL | ≤ 0.25 |
| NEAL | ≤ 0.25 |
| NAAL | ≤ 0.25 |
| MGAL | 15.5 |
| TGAL | 15.9 |
| KAAL | 1.81 |
| NGAL | ≤ 0.25 |
| TAAL | 11.4 |

| Variant | enrichment ratio |
| --- | --- |
| RGAL | 0.701 |
| TEAL | 14.7 |
| MEAL | 8.16 |
| GGAL | 4.27 |
| EAAP | ≤ 0.25 |
| LSEF | ≤ 0.25 |
| DGFG | ≤ 0.25 |
| EQRH | ≤ 0.25 |
| KHEV | ≤ 0.25 |
| INFP | ≤ 0.25 |
| TDLE | ≤ 0.25 |
| NRFY | ≤ 0.25 |
| VSYR | ≤ 0.25 |
| PTNE | ≤ 0.25 |
| FSIC | ≤ 0.25 |
| PHTQ | ≤ 0.25 |
| FFAL | ≤ 0.25 |
| QGAL | 15.6 |
| QAAL | 3.3 |
| LMWN | ≤ 0.25 |
| HINH | ≤ 0.25 |
| KPLN | ≤ 0.25 |
| TSWI | 3.63 |
| TSLT | 13.3 |

| Variant | enrichment ratio |
| --- | --- |
| TSLN | 16.9 |
| KSLA | ≤ 0.25 |
| KSLN | ≤ 0.25 |
| KSLT | ≤ 0.25 |
| KSLS | ≤ 0.25 |
| TSLS | 15.9 |
| TSLA | 16.6 |
| NSLN | ≤ 0.25 |
| FSLS | 9.54 |
| FSLT | 7.83 |
| YNRN | ≤ 0.25 |
| VLSY | 0.334 |
| DDLI | ≤ 0.25 |
| ARIV | ≤ 0.25 |
| HMEL | ≤ 0.25 |
| PRTC | ≤ 0.25 |
| INYQ | ≤ 0.25 |
| ICWY | ≤ 0.25 |
